# In article PMC4336329 (PLoS ONE, 2015):
# In all, about 310,000 compounds went through this assay and about 14,000 (4.5%) showed an effect of 50% or more. The effect is printed as a negative number. What follows is part of a selection rich in strong results, with near analogues and random picks from the rest.
# Target: human ether-à-go-go-related gene (hERG) potassium channel (human, UniProt Q12809)
# Experiment: primary screen, population patch clamp on CHO cells stably expressing hERG; higher = less effect of the substance
# 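Further: peak tail current of the secondary pulse compared with the same well before compound.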
# Sequence of human ether-à-go-go-related gene (hERG) potassium channel (Q12809 whole entry, looked up): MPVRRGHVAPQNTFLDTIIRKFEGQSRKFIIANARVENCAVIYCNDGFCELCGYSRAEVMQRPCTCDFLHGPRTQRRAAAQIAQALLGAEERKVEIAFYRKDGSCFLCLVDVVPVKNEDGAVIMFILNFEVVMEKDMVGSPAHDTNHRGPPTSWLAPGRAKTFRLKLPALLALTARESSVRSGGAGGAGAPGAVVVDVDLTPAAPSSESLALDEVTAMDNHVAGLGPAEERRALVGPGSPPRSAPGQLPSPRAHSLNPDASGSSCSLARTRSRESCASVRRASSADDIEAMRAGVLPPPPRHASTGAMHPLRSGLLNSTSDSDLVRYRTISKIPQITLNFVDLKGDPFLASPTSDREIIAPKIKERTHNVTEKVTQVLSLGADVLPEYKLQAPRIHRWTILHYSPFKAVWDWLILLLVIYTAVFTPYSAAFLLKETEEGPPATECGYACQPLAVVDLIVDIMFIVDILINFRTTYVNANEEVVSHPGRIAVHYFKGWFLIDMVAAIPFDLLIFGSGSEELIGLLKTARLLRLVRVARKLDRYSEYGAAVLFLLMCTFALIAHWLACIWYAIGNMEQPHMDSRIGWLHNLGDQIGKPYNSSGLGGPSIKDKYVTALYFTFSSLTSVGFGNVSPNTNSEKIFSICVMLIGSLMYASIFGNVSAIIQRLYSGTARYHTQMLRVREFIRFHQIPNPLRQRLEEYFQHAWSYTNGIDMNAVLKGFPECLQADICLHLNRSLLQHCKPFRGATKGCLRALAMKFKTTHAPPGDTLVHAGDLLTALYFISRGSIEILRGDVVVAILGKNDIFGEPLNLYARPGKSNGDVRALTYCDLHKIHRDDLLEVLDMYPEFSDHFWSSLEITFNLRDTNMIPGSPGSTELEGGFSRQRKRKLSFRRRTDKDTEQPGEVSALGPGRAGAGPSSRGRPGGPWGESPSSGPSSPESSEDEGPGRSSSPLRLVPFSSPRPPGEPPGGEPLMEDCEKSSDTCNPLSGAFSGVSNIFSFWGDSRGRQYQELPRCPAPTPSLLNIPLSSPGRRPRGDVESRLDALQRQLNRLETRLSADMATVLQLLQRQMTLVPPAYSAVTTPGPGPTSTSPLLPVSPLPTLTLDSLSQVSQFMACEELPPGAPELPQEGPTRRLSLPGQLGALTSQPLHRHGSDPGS
row,SMILES,"hERG current change (%, negative = inhibition) at 10uM [%]"
1,Cc1cnc(C(=O)Nc2ccc(N3CCN(C(=O)OC(C)(C)C)CC3)cc2)cn1,14.1
2,O=C(CSc1nnc(-c2ccco2)o1)Nc1c(F)cccc1F,-1.95
3,COc1cccc(C2=CC(c3ccccc3)n3ncnc3N2)c1 (stereo not shown),-2.39
4,CCN(CC)Cc1c(O)ccc2c(=O)c(-c3ccc(Cl)cc3)coc12,-58.4
5,Cc1ccc(-n2cc(CNCCc3cscn3)c(-c3ccc(F)cc3)n2)cc1,-59
6,COc1ccc(CNc2cc(C)nc3ccc(OC)cc23)cc1,-72.8
7,Cc1ccccc1Nc1c([N+](=O)[O-])ccc2c1=NC1(CCCCC1)N=2,-16.6
8,O=C(Nc1cccc(F)c1)c1cccnc1,3.96
9,Cc1ccc(NC(=O)COC(=O)CCC(=O)c2cccs2)cc1,-6.94
10,CNC(=O)CSc1nnc(-c2ccco2)n1-c1cc(C)ccc1C,-2.95
11,[Br-].c1ccc(-c2cn(-c3ccccc3)c3[n+]2CCCS3)cc1,-3.51
12,CCCn1c(N2CCN(C(=O)Nc3ccc(Cl)cc3)CC2)nc2ccccc21,-16.8
13,O=C(CN1C(=O)NC2(CCCC2)C1=O)N1CCN(S(=O)(=O)c2ccccc2[N+](=O)[O-])CC1,7.61
14,O=C(CN(Cc1ccccc1)C(=O)c1csnn1)NCc1ccc2c(c1)OCO2,-23.4
15,COc1ccc(C[C@H]2CN3C(=NC[C@@H]3Cc3ccc(O)cc3)N2C[C@H](C)NC(=O)c2ccc(C)c(Br)c2)cc1,-77.9
16,Cc1cc2nc3n(c2cc1C)CC1CC(C(=O)NCCC(C)C)N(C)C31 (stereo not shown),1.81
17,CC1CCCCN1CC(O)COc1ccc(OCC(O)CN2CCCCC2C)cc1 (stereo not shown),16.4
18,CCc1ccccc1NC(=O)c1cc2ncc(Br)cn2n1,9.22
19,CCC(C)NCCCCOc1ccc(Br)cc1.O=C(O)C(=O)O (stereo not shown),-32.6
20,COc1cccc(CN2CCCC(C(=O)N3CCCCC3)C2)c1OC.O=C(O)C(=O)O (stereo not shown),-26.3
21,CCN(CC)S(=O)(=O)c1cccc(N=Nc2sc(N)nc2C)c1,-12.8
22,O=C(CN1CCN(c2ncc(C(F)(F)F)cc2Cl)CC1)N1CCN(c2ncc(C(F)(F)F)cc2Cl)CC1,11.7

row,SMILES,"hERG current change (%, negative = inhibition) at 10uM [%]"
1,O=C(NCCCn1ccnc1)c1ccc(Cl)cc1,-2.72
2,N#CC(C#N)=C1C=CC=CN1/C(=C\c1ccco1)C(=O)c1ccc(Br)cc1,-46.5
3,O=C(CN1CCN(c2ccc(F)cc2)CC1)NCc1ccc(F)cc1,-43.9
4,CCOC(=O)C1(CC2CC2)CCN(C(=O)c2ocnc2C)CC1,7.25
5,CCOC(=O)c1ccc(N2CN(CCc3ccccc3)CNC2=S)cc1,6.21
6,CN(C)Cc1ccccc1Sc1ccc(O)cc1O.O.O=C(O)/C=C\C(=O)O,-3.84
7,CC(=O)NC(NC(C)=O)c1cccc(OCc2ccccc2)c1,9.33
8,O=C(c1ccccc1)N1CCC(O)(c2cccnc2)CC1,16.1
9,Cc1ccc(S(=O)(=O)N2CCN(c3cc4c(cc3[N+](=O)[O-])n(C)c(=O)n4C)CC2)cc1,-4.2
10,Cn1c(C(=O)N2CCC(C(=O)N3CCN(Cc4ccc5c(c4)OCO5)CC3)CC2)cc2sccc21,-60.6
11,COc1ccc(C)cc1NC(=O)c1cc(S(=O)(=O)N2CCCCC2)ccc1N1CCOCC1,-39.2
12,Cc1cc([N+](=O)[O-])nn1CC(=O)Nc1sc2c(c1C(N)=O)CCCC2,7.62
13,O=C(O)C(=O)O.c1ccc(COc2ccc(OCCCN3CCCC3)cc2)cc1,-73.8
14,Cc1cc(C)cc(NC(=O)CCCCCN2C(=O)[C@@H]3Cc4ccccc4CN3C2=O)c1,-51.9
15,Cc1ccc(NC(=O)Cn2ccc([N+](=O)[O-])n2)cc1C,14.2
16,O=C(OCC(=O)N1CCN(C(=O)c2ccco2)CC1)c1ccccc1C(=O)c1ccc(Cl)cc1,-64.8
17,CN(CCCNC(=O)c1cc2c(Cl)nc3ccccc3c2s1)Cc1ccccc1,-44.3
18,CC(=O)NCCNc1nc2c(-c3cccc(C)c3)nnn2c2ccccc12,12.8
19,COc1cc(C(C(=O)Nc2c(C)cccc2C)N(C)C(=O)c2ccc(-n3cnnn3)cc2)ccc1O (stereo not shown),-67.7
20,CC(=O)Nc1ccccc1C(=O)N1CCN(Cc2ccccc2)CC1,5.02
21,Cc1nonc1NC(=O)CSc1nnc(-c2ccoc2C)n1-c1cccc(Cl)c1,-77.9
